In PubChem BioAssay (NCATS):
Results filed as inconclusive are left out. Entries that show only a call come without a potency. Values without a mark were called inactive. Calls of active or inactive are those of the source. Calls come from the whole dose curve; as a rule, active = well fitted inhibition curve with a large enough effect; inconclusive = small, poorly fitted or top-dose-only effect; inactive = flat fitted curve, though single readings scatter.

Legend:
PC26 = test: qHTS profiling for inhibitors of Plasmodium falciparum proliferation (AID 504749); details: P. falciparum in erythrocytes, SYBR Green DNA, 72 h; series mostly up to 28.7 µM
Outline: (§1)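 Fluorescence of SYBR Green-bound parasite DNA, read at 485/535 nm, served as the growth measure. Infected erythrocytes were cultured with compound 72 h; artemisinin (0.29 uM) and DMSO wells defined the normalization range.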

PC49 = test: as above; details: P. falciparum in erythrocytes, SYBR Green DNA, 72 h; series mostly up to 28.7 µM
Outline: as §1

SC27B = test: as above; details: P. falciparum in erythrocytes, SYBR Green DNA, 72 h; series mostly up to 28.7 µM
Outline: as §1

TAB109 = test: as above; details: P. falciparum in erythrocytes, SYBR Green DNA, 72 h; series mostly up to 28.7 µM
Outline: as §1

TAB113 = test: as above; details: P. falciparum in erythrocytes, SYBR Green DNA, 72 h; series mostly up to 28.7 µM
Outline: as §1

TAB165 = test: as above; details: P. falciparum in erythrocytes, SYBR Green DNA, 72 h; series mostly up to 28.7 µM
Outline: as §1

W2 = test: as above; details: P. falciparum in erythrocytes, SYBR Green DNA, 72 h; series mostly up to 28.7 µM
Outline: as §1

CRL-7250 = normal cell line; test: Cytotoxic Profiling of Annotated Libraries Using Quantitative High-Throughput Screening (AID 1296008); details: Five cell lines viability, CellTiter-Glo ATP luminescence, 48-72 h; max response: active compounds read low
Outline: (§2)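 Compounds were pin-transferred onto cells and incubated 48 or 72 hr at 37 degree Celsius, 95% humidity. CellTiter-Glo was added, plates sat 10 min at room temperature, then ATP-coupled luminescence was imaged as the viability read-out.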

HEK293 = test: as above; details: Five cell lines viability, CellTiter-Glo ATP luminescence, 48-72 h; max response: active compounds read low
Outline: as §2

HaCat = test: as above; details: Five cell lines viability, CellTiter-Glo ATP luminescence, 48-72 h; max response: active compounds read low
Outline: as §2
Note: nearly all actives have a fitted effect of over 60% in size.
Potency is the fitted concentration of half-maximal effect.

Row | SMILES | Potency (PC26) | Potency (PC49) | Potency (SC27B) | Potency (TAB109) | Potency (TAB113) | Potency (TAB165) | Potency (W2) | outcome (CRL-7250) | max response (HEK293) [%] | max response (HaCat) [%] | max response (CRL-7250) [%] | outcome (HaCat) | Potency (HEK293) | Potency (CRL-7250) | outcome (HEK293)
1 | CCNC(=O)NCc1cccc(Cl)c1 | inactive | inactive | inactive | inactive | inactive | inactive | inactive | inactive | 4.87 | -5.45 | – | – | – | – | –
2 | C/C=C/c1ccc(O)c(OC)c1 | inactive | inactive | inactive | inactive | inactive | inactive | inactive | – | -2.94 | – | -0.654 | inactive | – | – | –
3 | NCCNC(=O)c1ccc(Cl)cn1 | inactive | inactive | inactive | inactive | inactive | inactive | inactive | inactive | -1.7 | – | – | inactive | – | – | –
4 | CCCCNC(=O)NS(=O)(=O)c1ccc(N)cc1 | inactive | inactive | inactive | inactive | inactive | inactive | inactive | – | 2.1 | 3.3 | -16.6 | – | – | – | –
5 | CCC(CC)(CC(=O)Nc1cccc(/C=C/c2nc(C3CCC3)cs2)c1)C(=O)O | inactive | inactive | inactive | inactive | inactive | inactive | inactive | – | -8.39 | – | 2.29 | inactive | – | – | –
6 | CCc1oc2ccccc2c1C(=O)c1cc(Br)c(O)c(Br)c1 | inactive | inactive | inactive | inactive | inactive | inactive | inactive | – | -23.3 | – | 0.197 | inactive | – | – | –
7 | C#C[C@]1(OC(C)=O)CC[C@H]2[C@@H]3CCC4=C/C(=N/O)CC[C@@H]4[C@H]3CC[C@@]21CC | – | inactive | inactive | inactive | inactive | inactive | – | – | – | 2.29 | -7.16 | – | 13.3 µM (active) | – | –
8 | CC(C)[N+](C)(C)CC(O)COc1cccc2ccccc12 (stereo not given) | inactive | inactive | inactive | – | inactive | – | inactive | – | -10.5 | -6.06 | -19.4 | – | – | – | –
9 | CC(=O)O[C@]1(C(C)=O)CC[C@H]2[C@@H]3C=C(Cl)C4=CC(=O)CC[C@]4(C)[C@H]3CC[C@@]21C | 13.5 µM (active) | inactive | 8.91 µM (active) | – | 7.08 µM (active) | – | 10.7 µM (active) | – | – | – | -6.12 | inactive | 18.8 µM (active) | – | –
10 | CCCCC(CC)COC(=O)c1ccc(N(C)C)cc1 (stereo not given) | inactive | inactive | inactive | inactive | inactive | inactive | inactive | inactive | -4.34 | -11.9 | – | – | – | – | –
11 | COc1cc(C(=S)N2CCOCC2)ccc1O | inactive | inactive | inactive | inactive | – | inactive | inactive | – | -23.8 | -11.5 | -4.16 | – | – | – | –
12 | O=C(O)P(=O)(O)O | inactive | inactive | inactive | inactive | inactive | inactive | inactive | inactive | 0.892 | -5.53 | – | – | – | – | –
13 | COC(=O)C(c1ccccc1Cl)N1CCc2sccc2C1 (stereo not given) | – | inactive | – | – | – | – | – | – | 4.89 | 4.22 | -10.1 | – | – | – | –
14 | CC(=O)NCCCCCC(=O)O | – | inactive | inactive | inactive | inactive | inactive | inactive | – | 1.53 | -2.92 | -1.79 | – | – | – | –
15 | OC1C(O)C(O)C(O)C(O)C1O (stereo not given) | inactive | inactive | inactive | inactive | inactive | inactive | inactive | inactive | 2.94 | 2.27 | – | – | – | – | –
16 | CCCCCCCCOc1ccc(C(=O)c2ccccc2)c(O)c1 | inactive | inactive | inactive | inactive | inactive | inactive | inactive | – | -1.87 | -8.31 | -1.36 | – | – | – | –
17 | CCCCCCCCCCCCCCCCO | inactive | inactive | inactive | inactive | inactive | inactive | inactive | – | 1.14 | -1.51 | -12.4 | – | – | – | –
18 | NCCNc1cccc2ccccc12 | inactive | inactive | – | inactive | – | inactive | – | – | -7.17 | -24.9 | -3.59 | – | – | – | –
19 | Nc1ccc(C(=O)NCC(=O)O)cc1 | inactive | inactive | inactive | inactive | inactive | inactive | inactive | – | 0.145 | 0.603 | -1.17 | – | – | – | –
20 | CC(C)Cc1ccc(CC(=O)O)cc1 | inactive | inactive | inactive | inactive | inactive | inactive | inactive | – | -6.81 | -0.56 | 2.76 | – | – | – | –

Row | SMILES | Potency (PC26) | Potency (PC49) | Potency (SC27B) | Potency (TAB109) | Potency (TAB113) | Potency (TAB165) | Potency (W2) | outcome (CRL-7250) | max response (HEK293) [%] | max response (HaCat) [%] | max response (CRL-7250) [%] | outcome (HaCat) | Potency (HEK293) | Potency (CRL-7250) | outcome (HEK293)
21 | Cc1cc(-c2ccccc2)nnc1NCCN1CCOCC1 | inactive | inactive | inactive | – | inactive | inactive | – | – | 1.05 | -33.8 | -17.2 | – | – | – | –
22 | CCOC(=O)c1ccc(N)cc1 | inactive | inactive | inactive | inactive | inactive | inactive | inactive | – | -24 | -25.3 | -8.72 | – | – | – | –
23 | CCOc1ccccc1C(N)=O | inactive | inactive | inactive | inactive | inactive | inactive | inactive | inactive | -2.36 | 1.44 | – | – | – | – | –
24 | CCOc1ccc(NC(C)=O)cc1 | inactive | inactive | inactive | inactive | inactive | inactive | inactive | – | -5.15 | -1.35 | -21.4 | – | – | – | –
25 | Cn1c(=O)c2[nH]c(Br)nc2n(C)c1=O | inactive | inactive | inactive | – | inactive | inactive | inactive | inactive | -7.38 | -0.598 | – | – | – | – | –
26 | CCNC(=O)/C=C/c1cccc(Br)c1 | inactive | inactive | inactive | – | inactive | – | inactive | inactive | -0.855 | 0.498 | – | – | – | – | –
27 | Nc1nc(-c2ccccc2)c(Br)c(=O)[nH]1 | inactive | inactive | inactive | inactive | inactive | inactive | inactive | – | -28.5 | -7.63 | -18.3 | – | – | – | –
28 | CC(=O)O[C@H]1C[C@@H]2CC[C@@H]3[C@H](CC[C@@]4(C)[C@H]3C[C@H]([N+]3(C)CCCCC3)[C@@H]4OC(C)=O)[C@@]2(C)C[C@@H]1N1CCCCC1 | inactive | inactive | inactive | – | inactive | – | 12 µM (active) | – | 1.01 | 3.88 | -0.866 | – | – | – | –
29 | O=C(O)CCc1nc2ccccc2[nH]1 | – | 0.01 µM (active) | – | inactive | – | 7.94 µM (active) | – | – | -3.96 | -3 | -5.04 | – | – | – | –
30 | CN1CCN(C2=Nc3ccccc3Sc3ccc(Cl)cc32)CC1 | – | inactive | – | – | – | – | 3.79 µM (active) | – | -15.3 | -2.52 | -8.62 | – | – | – | –
31 | COc1cc(NS(=O)(=O)c2ccc(N)cc2)ncn1 | inactive | inactive | inactive | inactive | inactive | inactive | inactive | inactive | -0.739 | – | – | – | – | – | –
32 | CCCCCN=C(N)N/N=C/c1c[nH]c2ccc(OC)cc12 | 12 µM (active) | – | 12.6 µM (active) | 4.47 µM (active) | 10 µM (active) | 3.55 µM (active) | 1.51 µM (active) | – | – | – | – | – | 8.41 µM (active) | 18.8 µM (active) | –
33 | C=C[C@@]1(C)CC(=O)[C@]2(O)[C@@]3(C)[C@@H](O)CCC(C)(C)[C@@H]3[C@H](O)[C@H](OC(C)=O)[C@@]2(C)O1 | inactive | inactive | inactive | inactive | inactive | inactive | inactive | – | -3.5 | – | 2.74 | – | – | – | –
34 | O=S(c1cc(Cl)cc(Cl)c1O)c1cc(Cl)cc(Cl)c1O | – | 0.398 µM (active) | – | – | – | 0.355 µM (active) | – | inactive | -2.46 | -16.1 | – | – | – | – | –
35 | O=C(c1ccc(F)cc1)C1CCN(CCn2c(=S)[nH]c3ccccc3c2=O)CC1 | 8.49 µM (active) | 11.2 µM (active) | 3.16 µM (active) | 4.47 µM (active) | 3.98 µM (active) | 5.01 µM (active) | 2.39 µM (active) | – | -98.9 | – | -5.62 | – | – | – | –
36 | COc1ccc(C(=O)c2ccccc2O)c(O)c1 | – | inactive | – | inactive | inactive | – | – | inactive | -10.9 | 4.59 | – | – | – | – | –
37 | COc1ccc(CN(CCN(C)C)c2ncccn2)cc1 | inactive | inactive | inactive | inactive | inactive | inactive | 5.36 µM (active) | – | – | – | 0.19 | – | – | – | inactive
38 | COc1cc(O)c(C(=O)c2ccccc2)cc1S(=O)(=O)O | – | inactive | inactive | – | – | – | 7.57 µM (active) | – | -6.68 | -4.69 | 1.74 | – | – | – | –
39 | CC(=O)Oc1ccc(C)cc1 | inactive | inactive | inactive | inactive | inactive | inactive | inactive | – | -1.12 | – | -8.74 | – | – | – | –
40 | O=C1C(O)=C(O)C(=O)C(O)=C1O | inactive | inactive | inactive | inactive | inactive | inactive | – | – | – | – | -21.8 | – | – | – | inactive
